Sampled rows, rich in hits. Any-hit rate of the full collection: about 3.5%.
GPR151 activ: activators of human GPR151, primary screen, cell-based, PathHunter beta-arrestin, luminescence; PathHunter beta-arrestin GPR151 cells; G-protein coupled receptor 151 (Homo sapiens), Q8TDV0; activation, % at 11.2 µM; AID 1508602, 2020; hit rate 1% among 650,000; in the data active means activation above about 4.9%;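 further: 0% = median of compound wells and 100% = cells with positive control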
TEAD-YAP block: TEAD-YAP interaction inhibition, primary screen, TEAD-YAP interaction inhibitor project, luminescence, HEK-TIYL cells; hit rate 1.4% among 640,000; inhibition, % at 9.12 µM; TEAD-Gal4/YAP UAS-luciferase luminescence; in the data active means inhibition above about 32%;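 further: 0% = median of test compound wells and 100% = reference inhibitor wells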
MITF primary: MITF inhibitors, primary screen, biochemical, AlphaScreen, human; inhibition, % at 2.6 µM; AID 1259374, 2018; AlphaScreen MITF homodimerization, bead proximity signal; Microphthalmia-associated transcription factor (Homo sapiens), O75030; hit rate 0.91% among 650,000; in the data active means inhibition above about 50%;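 further: 0% = vehicle wells with protein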
FBW7 activator: FBW7 E3 ligase activators, primary screen, biochemical, AlphaScreen, human | F-box/WD repeat-containing protein 7 (Homo sapiens), Q969H0 | AlphaScreen FBW7–phospho-cyclin E peptide binding, activator screen | normalized activity (activation), % at 26.1 µM | hit rate 0.13% among 650,000; in the data active means normalized activity above about 1.9%;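 further: purified mutant Fbw7 with reduced substrate affinity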
Target sequence (Q969H0 whole entry, looked up): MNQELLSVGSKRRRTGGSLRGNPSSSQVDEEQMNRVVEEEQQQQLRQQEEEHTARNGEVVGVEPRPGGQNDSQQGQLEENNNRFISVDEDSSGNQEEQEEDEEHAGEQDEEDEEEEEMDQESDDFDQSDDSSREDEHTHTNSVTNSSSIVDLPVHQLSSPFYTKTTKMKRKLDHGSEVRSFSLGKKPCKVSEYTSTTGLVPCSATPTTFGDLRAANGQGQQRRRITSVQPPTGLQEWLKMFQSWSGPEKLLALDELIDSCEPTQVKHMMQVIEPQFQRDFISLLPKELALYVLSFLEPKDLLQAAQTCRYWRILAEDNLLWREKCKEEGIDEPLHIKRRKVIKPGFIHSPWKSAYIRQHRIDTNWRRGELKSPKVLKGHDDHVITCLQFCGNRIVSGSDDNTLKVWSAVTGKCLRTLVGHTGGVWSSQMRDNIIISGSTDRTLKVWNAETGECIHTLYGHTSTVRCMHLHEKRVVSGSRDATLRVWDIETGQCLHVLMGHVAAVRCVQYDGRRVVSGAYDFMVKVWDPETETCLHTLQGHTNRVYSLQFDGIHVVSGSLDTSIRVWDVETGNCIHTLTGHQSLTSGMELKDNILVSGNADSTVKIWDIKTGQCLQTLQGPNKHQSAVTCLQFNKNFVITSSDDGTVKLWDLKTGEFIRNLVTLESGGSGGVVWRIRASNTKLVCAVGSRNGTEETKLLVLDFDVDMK
Active calls of the source: *.

SMILES	GPR151 activ	TEAD-YAP block	MITF primary	FBW7 activator
Cc1sc2ncnc(N/N=C/c3ccccn3)c2c1C	-1	92*	20	-1
COc1cc(Br)cc(/C=C2\SC(=Nc3ccccc3)N(c3ccccc3)C2=O)c1O	-1	2	-5	0
COC(=O)c1cc(OC)c(OC)cc1NC(=O)Cc1ccccc1OC	2	-4	3	0
NC(=O)CSc1nc2nccnc2c(=O)n1Cc1ccccc1	0	1	0	0
CC(Nc1cccc2ccccc12)C(=O)N/N=C/c1cc([N+](=O)[O-])ccc1O (configuration not stated)	2	67*	24	0
CCc1ccc2nc3sc(C(=O)NCc4ccco4)c(N)c3cc2c1	-1	53*	41	0
CCN1CCN(C(=O)NCc2noc3ccc(C)cc23)CC1	-1	9	7	0
COc1ccc2c(c1)CC(C(=O)Nc1ccc(-c3ccnc(N)n3)cc1O)CO2 (configuration not stated)	1	10	19	0
CC1Cc2ccccc2N1C(=O)CSc1nnc(CSc2ncccn2)n1C (configuration not stated)	0	9	-8	0
COc1ccc(-c2ccc(C(=O)NCc3ccc4c(c3)CCO4)c(N(C)C(C)=O)n2)cc1	1	-6	2	0
COc1ccc(OC)c(CCNC(=O)c2nc(-c3cccnc3)no2)c1	-2	7	4	0
COc1ccc(CNC(=O)c2ccc(Cl)c(S(=O)(=O)Nc3ccccc3)c2)cc1	0	-7	-17	0
O=C(Nc1sccc1C(=O)Nc1cccc([N+](=O)[O-])c1)c1ccco1	2	39*	3	0
CC(=O)NC(C(=O)NC(Cc1ccccc1)C(N)=O)C(C)C (configuration not stated)	1	-1	8	2.0*
CC(C)(C)NC(=O)CN1C(=O)c2ccccc2S1(=O)=O	2	-7	1	0
CCOc1ccc(/C(O)=C2\C(=O)C(=O)N(c3nccs3)C2c2ccccc2)cc1 (configuration not stated)	0	36*	-3	0
COc1cc(CN2CCN(Cc3cccc(C)c3)CC2)cc(OC)c1	1	-10	42	0
O=S(=O)(c1ccc(-c2ccccc2)cc1)N1CCCCCC1	3	-3	13	1
CCCc1cc(CN(C)C(=O)CC2C(=O)NCCN2Cc2cccc(OC)c2)[nH]n1 (configuration not stated)	-1	-8	-2	0
Cc1cccc(C(=O)Nc2sc3c(c2C(N)=O)CCCC3)c1	-3	52*	2	0
CCOC(=O)c1sc(NC(=O)c2cccc3ccccc23)nc1C	4	42*	-10	0
Cc1ccc(-c2ncn(-c3ccc(Nc4ncc5ccc(-c6cn[nH]c6C)cc5n4)cc3)n2)cn1	0	43*	4	0
O=[N+]([O-])c1ccc(NC(=S)NC2CCN(Cc3ccccc3)CC2)cc1	-1	34*	0	0
CCCCOC(=O)c1c(C)c(Cl)c(C)[nH]c1=O	0	7	-8	0
CNC(=O)/C(C#N)=C\c1cc(C)n(-c2ccc(N3CCOCC3)cc2)c1C	-1	32	12	0
SMILES	GPR151 activ	TEAD-YAP block	MITF primary	FBW7 activator
Cn1cccc1CN1CCN(C(=O)c2ccc([N+](=O)[O-])cc2)CC1	1	6	40	0
COc1ccc(CNCc2cc(OC)c(OC)c(OC)c2)cc1C	1	-1	51*	0
O=C1c2ccc([N+](=O)[O-])cc2C(=O)N1c1ccc(O)cc1	2	7	-5	0
COc1ccccc1-c1cnc2ccc(NCc3cc(OC)c(OC)c(OC)c3)nn12	-1	59*	12	0
C=CCOc1c(I)cc(/C=c2\sc3n(c2=O)C(c2ccc(N(C)C)cc2)C(C(=O)OCC)=C(C)N=3)cc1OC (configuration not stated)	-1	-5	7	0
COc1ccc(OC)c(C(=O)c2oc3ccc(Cl)cc3c2NC(C)=O)c1	1	8	-6	0
CCN(CC)c1ccc(/C=N\Nc2ncc(F)c(N3CCOCC3)n2)c(O)c1	0	37*	62*	-1
COc1ccc(C2Oc3c(OC)cccc3C3CC(c4ccc(C)o4)=NN32)cc1 (configuration not stated)	1	40*	11	0
COc1ccc(S(=O)(=O)Oc2cccc3ccc(C)nc23)cc1OC	4	9	10	1.9*
CC1=C(C(=O)OCc2ccc3c(c2)OCO3)C(c2ccccc2)NC(=O)N1 (configuration not stated)	1	51*	15	0
COc1ccc(CN2C[C@@H]3C[C@@H](c4cc5ccccc5o4)N4CCC[C@@]34C2=O)cc1	0	77*	-7	0
Oc1ccc(CN2CCN(Cc3ccccc3)CC2)c2cccnc12	0	1	95*	-1
CC(=O)Nc1ccc(-n2c(C)ccc2C)c(C(=O)O)c1	1	2	57*	-1
CCOC(=O)C1CCCN(C(c2ccc(OCC)cc2)c2sc3nc(C)nn3c2O)C1 (configuration not stated)	4	-2	-20	0
O=C(/C=C/Nc1ccc(F)cc1F)c1cccs1	1	73*	30	1
CSCc1ccc(C(=O)NC2CCCCCC2)cc1	-6	47*	-4	0
Cn1c2ccccc2n2cc(-c3ccccc3)nc12	-1	29	13	1
COc1ccccc1NC(=S)Nc1ccc(N2CCOCC2)cc1	-2	33*	18	0
Cc1sc2nc(SCC(=O)Nc3ccccc3N3CCOCC3)nc(N)c2c1C	-1	43*	1	0
O=C(O)CCN1C(=O)c2ccc3c4c(ccc(c24)C1=O)C(=O)N(CCC(=O)O)C3=O	0	-2	7	0
CCOC(=O)C1(Nc2ccccc2)Sc2cc(C)ccc2NC1=O (configuration not stated)	2	63*	20	0
CCOC(=O)C1=C(C)NC(SCC(N)=O)=C(C#N)C1c1cccs1 (configuration not stated)	0	5	5	0
COc1nn(C)cc1C(=O)N1CCCC(C(=O)N2CCN(c3cccc(Cl)c3)CC2)C1 (configuration not stated)	-1	42*	0	0
C=CCn1c(=NC(=O)C2=COCCO2)sc2cc(F)ccc21	-1	-15	-2	1.9*
COC1(OC)N=C(N)C2(C#N)C(c3cccc(OCc4ccccc4)c3)C12C#N (configuration not stated)	-1	-3	35	0
O=C(Cc1ccccc1)N1CCC(N2CCCC2)CC1	-1	12	7	0
Cc1cnc(Nc2ccc(N3CCOCC3)cc2)nc1NCCOc1ccccc1	3	48*	14	0
CCOc1c(Br)cc(C(=O)NN)cc1OC	1	52*	-1	0
O=S(=O)(/C=C/c1ccccc1)N1c2ccccc2C=CC1c1c[nH]c2ccccc12 (configuration not stated)	3	2	6	0
CCOC(=O)c1[nH]c2c(c1C)C(=O)CC(c1cc(OC)ccc1OC)C2 (configuration not stated)	1	44*	7	0

From PubChem BioAssay
